This note sets out measurements from PubChem BioAssay (NCI).

Assay [1] in a line: NCI Yeast Anticancer Drug Screen. Data for the rad50 strain (AID 155).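 Note: 0% = growth of vehicle-only cultures of the same strain.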 To be noted: S. cerevisiae rad50 strain growth inhibition; at 50.0 µM; active compounds read high. The gist of the method:
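Genetically altered yeast (DNA repair pathway); compound treatment; growth inhibition vs vehicle ctrl.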

Assay [2] is described as follows: NCI Yeast Anticancer Drug Screen. Data for the mec2-1 strain (AID 157). To be noted: S. cerevisiae mec2-1 strain, at 50.0 µM, active compounds read high. The gist of the method:
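Compounds were applied to mec2-1 yeast cells. Their growth was then compared with that of vehicle-treated cultures to give growth inhibition.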

The nature of assay [3]: NCI Yeast Anticancer Drug Screen. Data for the sgs1 mgt1 strain (AID 161).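 Note: 0% = growth of cultures given vehicle only.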 The following applies: S. cerevisiae sgs1 mgt1 strain, at 50.0 µM, active compounds read high. The procedure, abridged: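 Compounds are added to genetically altered yeast, and growth is compared with cultures given vehicle alone to give percent inhibition.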
Assay [4] can be described thus: NCI Yeast Anticancer Drug Screen. Data for the cln2 rad14 strain (AID 165).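 Note: 0% = growth equal to vehicle treated cultures.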 The following applies: S. cerevisiae cln2 rad14 strain, at 50.0 µM, active compounds read high. The gist of the method: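 Strain: cln2 rad14 yeast, altered in cell cycle control and DNA damage repair. Read-out: growth inhibition vs vehicle.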
Assay [5] in a line: NCI Yeast Anticancer Drug Screen. Data for the bub3 strain (AID 167). The following applies: S. cerevisiae bub3 mutant strain, at 50.0 µM, active compounds read high. The gist of the method:
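Yeast carrying a defined mutation is treated with each compound, and growth is compared with that of vehicle-exposed cells to give inhibition.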

Assay [6] in a line: NCI Yeast Anticancer Drug Screen. Data for the mlh1 rad18 strain (AID 175). The following applies: S. cerevisiae mlh1 rad18 strain growth inhibition; at 50.0 µM; active compounds read high. The gist of the method: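 A repair-deficient yeast strain is exposed to test compound, and growth is scored relative to vehicle-treated controls.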

This is part of a sample that, as a whole, favours compounds with a hit. Of some 79,000 tested, about 15% had one in any assay. Unmarked numbers belong to inactive results. Calls of active or inactive are those of the source. Cut-off read from the data, not from the text of the source: active = growth inhibition above about 70%; inactive = the rest.

In the case of `COc1ccc(C2C3=C(CCCC3=O)N(c3ccccc3)C3=C2C(=O)CCC3)cc1`, the growth inhibition was -67% in assay [1]; -18.4% in assay [2]; 3.3% in assay [3]; 19.9% in assay [4]; 7.4% in assay [5]; -27.5% in assay [6].

On to `N#CC(C#N)=C(N)/C(C#N)=C\c1ccnc2ccccc12`, for which the growth inhibition in assay [1] is -28.9%; in assay [2] it was -1.75%; in assay [3], -3%; in assay [4], 15.1%; in assay [5], 0.65%; in assay [6] it was -18.2%.

Take `Cc1ccn2c(-c3ccccc3)nnc2c1`: the growth inhibition was -23.6% in assay [1]; -17.7% in assay [2]; -14.6% in assay [3]; -11.8% in assay [4]; -18.1% in assay [5]; -16% in assay [6].

For the compound `NC(=O)NNC/C(Cl)=C(\Cl)C(=O)O`, the growth inhibition in assay [1] was -1.65%; in assay [2], -19.4%; in assay [3], 8.7%; in assay [4], 16.9%; in assay [5], 5.5%; in assay [6], 2.85%.

With `Cc1cccc(C)c1NC(=O)C(=O)Cc1nc2ccccc2s1`, the growth inhibition in assay [1] was -12.1%; in assay [2] it was -0.45%; in assay [3], -9.25%; in assay [4] it was -4.45%; in assay [5], -30.5%; in assay [6] it was -6.8%.

With `CCOC(=O)C1Oc2ccccc2O1`, the growth inhibition in assay [1] is 11.8%; in assay [2], -14.6%; in assay [3], -7%; in assay [4], -41.1%; in assay [5], -13.1%; in assay [6], -10.8%.

Turning to `Nc1ccc2cc(S(=O)(=O)O)ccc2c1`, the growth inhibition is 3.95% in assay [1]; 14.9% in assay [2]; -21.1% in assay [3]; -3.95% in assay [4]; 0.95% in assay [5]; -6.05% in assay [6].

Take `Cn1c(=O)c2c(nc(C3CC3)n2C)n(C)c1=O`: the growth inhibition in assay [1] was -1.15%; in assay [2], -0.6%; in assay [3], 5.65%; in assay [4], -16.6%; in assay [5], -0.55%; in assay [6] it was 12.1%.

`NCCCCC(N)C(=O)NC1C(CO)OC(n2cnc3c(N)ncnc32)C1O` (centres undefined): the growth inhibition in assay [1] was 31.9%; in assay [2], 13.2%; in assay [3] it was 7.55%; in assay [4] it was 14.3%; in assay [5], 5.75%; in assay [6], 30.1%.

`COC(=O)c1ccc(OC(=O)Nc2ccc(C)cc2)cc1`: the growth inhibition in assay [1] was -7.15%; in assay [2], -9.6%; in assay [3], -8.45%; in assay [4], -9.4%; in assay [5], 13.6%; in assay [6] it was -6.6%.

On to `NC(=O)c1ccccc1NC(=O)C(=O)C(c1cnc2ccc([N+](=O)[O-])cc2n1)[N+](=O)[O-]` (centres undefined), for which the growth inhibition was 9.7% in assay [1]; -1.1% in assay [2]; 19.6% in assay [3]; 12.9% in assay [4]; 5.85% in assay [5]; 28.8% in assay [6].

For `Cc1ccc(I)cc1`, the growth inhibition in assay [1] was -59.4%; in assay [2] it was -32.6%; in assay [3], -33.9%; in assay [4], -7.5%; in assay [5] it was -2.9%; in assay [6], -19.1%.

`Cc1ccc(Cl)c(NC(=O)c2ccccc2Cl)c1`: the growth inhibition was 6.2% in assay [1]; 8.2% in assay [2]; 18.8% in assay [3]; -8% in assay [4]; 12.4% in assay [5]; 30.9% in assay [6].

Regarding `CCOC(=O)NCC(C)(C)C`, the growth inhibition in assay [1] is -2.4%; in assay [2] it was 10.9%; in assay [3], 6.5%; in assay [4], -0.65%; in assay [5], -7.9%; in assay [6] it was 35.4%.

For the compound `CC(O)CNc1ncnc2ccccc12` (centres undefined), the growth inhibition is -13.5% in assay [1]; -12.2% in assay [2]; -3.15% in assay [3]; -5.1% in assay [4]; 9.15% in assay [5]; 4.05% in assay [6].

`C=CC(=NC(C)(C)C)Nc1ccc(Cl)cc1`: the growth inhibition in assay [1] was -13%; in assay [2], -6.8%; in assay [3], -36.2%; in assay [4] it was -14.6%; in assay [5] it was -19.2%; in assay [6], 3.4%.

As for `COc1ccc2c(c1)N(CC(C)CN(C)C)c1ccccc1S2` (centres undefined), the growth inhibition is 0.75% in assay [1]; 25.7% in assay [2]; -0.95% in assay [3]; -3.75% in assay [4]; 39.5% in assay [5]; 11.4% in assay [6].

With `O=C(/C=C/c1ccccc1)c1ccc(Oc2ccccc2)cc1`, the growth inhibition in assay [1] was -13.2%; in assay [2], -12.8%; in assay [3], -12.9%; in assay [4], -39.5%; in assay [5], 7.5%; in assay [6] it was -14.8%.

On to `COC(=O)C1=NNC(c2ccc(C)cc2)C1` (centres undefined), for which the growth inhibition was 1.75% in assay [1]; -2.25% in assay [2]; -0.95% in assay [3]; -0.3% in assay [4]; -16% in assay [5]; 2.85% in assay [6].

Consider `CC(C)C(N)(C(=O)O)c1ccccc1` (centres undefined), for which the growth inhibition was -19.7% in assay [1]; -20.2% in assay [2]; -51.5% in assay [3]; -73.4% in assay [4]; -14.9% in assay [5]; -24.9% in assay [6].

Turning to `CN1C(=O)C(C)(O)Sc2ccccc21` (centres undefined), the growth inhibition in assay [1] is -1.2%; in assay [2], -19.4%; in assay [3], -36.2%; in assay [4], -17.9%; in assay [5] it was -9.2%; in assay [6], 0.1%.

`Cc1cccc(C)c1Nc1cc(=O)[nH]c(=O)[nH]1`: the growth inhibition in assay [1] is -2.6%; in assay [2] it was -2.75%; in assay [3], 3.4%; in assay [4], -33.2%; in assay [5], -11.6%; in assay [6], -12.2%.

Turning to `CN(C)CCCCCCNCCC#N`, the growth inhibition in assay [1] was 21.2%; in assay [2], -27.8%; in assay [3] it was -8.4%; in assay [4], -8.85%; in assay [5] it was -28.4%; in assay [6], -1.6%.

Regarding `O=C(NN1C(=O)CS(=O)(=O)C1c1ccc(C(F)(F)F)cc1)c1ccncc1` (centres undefined), the growth inhibition in assay [1] is -10.7%; in assay [2] it was 2.2%; in assay [3] it was 5.8%; in assay [4], 8.8%; in assay [5], 1.05%; in assay [6], 7.75%.

Regarding `CC1(C)N=C(N)N=C(N)N1c1cccc(/C=C/c2ccc([N+](=O)[O-])cc2)c1`, the growth inhibition is 2.45% in assay [1]; -7.35% in assay [2]; -6.1% in assay [3]; -43% in assay [4]; -3.3% in assay [5]; 9.75% in assay [6].

Regarding `COc1ccccc1N=NNc1ccc(S(=O)(=O)NC(C)=O)cc1`, the growth inhibition in assay [1] is 14.9%; in assay [2], -28.5%; in assay [3], -1.1%; in assay [4] it was -0.6%; in assay [5] it was -15%; in assay [6], 0.55%.

On to `C/C=C/C(C/C=C(\C)CO[Si](C)(C)C(C)(C)C)O[Si](C)(C)C(C)(C)C` (centres undefined), for which the growth inhibition in assay [1] was 1.1%; in assay [2], -14.5%; in assay [3] it was -6.45%; in assay [4] it was -8.45%; in assay [5], 4.9%; in assay [6] it was 2.95%.

Turning to `O=C(CCCCCCCC(=O)OC(CCC1CCCO1)CCC1CCCO1)OC(CCC1CCCO1)CCC1CCCO1` (centres undefined), the growth inhibition in assay [1] is 6.1%; in assay [2], -18.6%; in assay [3], -4.5%; in assay [4] it was -9.75%; in assay [5], -6.5%; in assay [6], 7.05%.

Consider `Cc1c2cnccc2c(C)c2c1c1ccccc1n2CCCCCC#N`, for which the growth inhibition was 98.8% (active) in assay [1]; 99.1% (active) in assay [2]; 99.2% (active) in assay [3]; 98.1% (active) in assay [4]; 98.5% (active) in assay [5]; 98.8% (active) in assay [6].

In the case of `COc1cc2c(cc1OC)C(c1cc(OC)c(OC)c(OC)c1)C1(O)C(=O)OCC1(O)C2` (centres undefined), the growth inhibition was 20.1% in assay [1]; -8.25% in assay [2]; 13.1% in assay [3]; 21.8% in assay [4]; 19.4% in assay [5]; 20.2% in assay [6].

On to `CC(=O)OCC1(C)CCC(C)CO1` (centres undefined), for which the growth inhibition in assay [1] was -21.4%; in assay [2], -4.45%; in assay [3] it was 7.8%; in assay [4], 15.2%; in assay [5], 1.1%; in assay [6], 7%.

Take `COc1ccc(C2CC(c3cc(C)ccc3O)=NC(N)=N2)cc1` (centres undefined): the growth inhibition was 19.6% in assay [1]; 12.8% in assay [2]; 15.8% in assay [3]; 13.2% in assay [4]; 13.4% in assay [5]; 23.4% in assay [6].

`CCN(CC)C(=O)C1C(C=C(C)C)C1(C)C` (centres undefined): the growth inhibition is 6.95% in assay [1]; 20.4% in assay [2]; 12.2% in assay [3]; 5.3% in assay [4]; -10.1% in assay [5]; 7.55% in assay [6].

For `Oc1c(O)c(O)c(O)c(O)c1O`, the growth inhibition in assay [1] was -5.3%; in assay [2], 4.15%; in assay [3], 7.45%; in assay [4], -13.9%; in assay [5], -0.45%; in assay [6] it was -3%.

For `CCOS(=O)(=O)CC(C)C(C)C` (centres undefined), the growth inhibition is 4.75% in assay [1]; -17.3% in assay [2]; -7.8% in assay [3]; -18.1% in assay [4]; -5.65% in assay [5]; -9.1% in assay [6].

Consider `CNC(=O)C1CCC(=O)N1CN(C(C)=O)c1ccccc1` (centres undefined), for which the growth inhibition was 3.85% in assay [1]; 13.9% in assay [2]; -12.9% in assay [3]; 13.7% in assay [4]; -13.9% in assay [5]; -63.5% in assay [6].

`COc1cc(N=Nc2c[nH]c3ccccc23)c(OC)cc1N=Nc1ccc([N+](=O)[O-])cc1`: the growth inhibition was 26.3% in assay [1]; 16.8% in assay [2]; 0.6% in assay [3]; -22% in assay [4]; 13.7% in assay [5]; 34.8% in assay [6].

Take `S=C(NNC(=S)Nc1ccccc1Cl)NNc1ccccc1`: the growth inhibition in assay [1] was 80.8% (active); in assay [2], 82.8% (active); in assay [3], 93.4% (active); in assay [4] it was 68.2%; in assay [5], 82.8% (active); in assay [6] it was 88.9% (active).

For the compound `CC(O)CC(C)O` (centres undefined), the growth inhibition in assay [1] is 1.9%; in assay [2], -4.6%; in assay [3], 2.95%; in assay [4] it was -3.45%; in assay [5], 6.15%; in assay [6], 2.3%.
